pPAFAH inh = pPAFAH enzyme inhibitors, primary screen, biochemical, fluorescence polarization, human | recombinant pPAFAH, FP-rhodamine probe fluorescence polarization | 330,000 compounds, 1.5% hits | AID 463082, 2010 | Platelet-activating factor acetylhydrolase (Homo sapiens), Q13093 | inhibition, % at 3.39 µM;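 active means inhibition above the mean inhibition across the screen plus 3 SD, cut at about 25% in these data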;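 further: inhibitors block binding of the rhodamine activity-based probe so polarization drops; 0% = enzyme with DMSO and 100% = wells lacking pPAFAH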
Target sequence (Q13093 whole entry, looked up): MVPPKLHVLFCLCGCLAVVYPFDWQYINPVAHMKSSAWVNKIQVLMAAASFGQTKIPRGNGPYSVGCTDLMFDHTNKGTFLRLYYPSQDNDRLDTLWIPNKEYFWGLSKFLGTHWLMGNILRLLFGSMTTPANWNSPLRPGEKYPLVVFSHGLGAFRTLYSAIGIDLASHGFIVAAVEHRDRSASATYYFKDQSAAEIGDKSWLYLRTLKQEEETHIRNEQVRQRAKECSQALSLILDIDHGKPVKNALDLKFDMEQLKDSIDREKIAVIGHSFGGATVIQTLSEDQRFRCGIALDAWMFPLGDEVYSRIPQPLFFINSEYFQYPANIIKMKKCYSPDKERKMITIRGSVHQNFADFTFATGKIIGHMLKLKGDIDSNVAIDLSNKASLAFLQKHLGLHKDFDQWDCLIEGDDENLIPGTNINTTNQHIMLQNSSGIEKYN
PAD4 inh = human PAD4 inhibitors, primary screen, biochemical, fluorescence polarization, 1536-well format; Protein-arginine deiminase type-4 (Homo sapiens), Q9UM07; recombinant PAD4, RCA probe fluorescence polarization; inhibition, % at 6.36 µM; 330,000 compounds, 0.41% hits; AID 485272, 2010;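 active means percent inhibition above a cutoff equal to the mean of all tested compounds plus 3 SD, cut at about 15% in these data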;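 further: 0% = PAD4 with RCA probe and DMSO and 100% = probe without PAD4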
PME-1 primary = PME-1 inhibitors via competitive probe labeling, primary screen, biochemical, fluorescence polarization, FP-Rh probe, HTS. recombinant PME-1. Protein phosphatase methylesterase 1 (Homo sapiens), Q9Y570. AID 2130, 2009. 320,000 compounds, 0.53% hits. inhibition, % at 5.9 µM;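 active means inhibition above the campaign mean of all compounds plus 3 SD, cut at about 26% in these data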;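 further: competitive labeling of PME-1 active site by serine hydrolase directed probe; 0% = PME-1 with DMSO and 100% = wells lacking PME-1 enzyme; inhibitors block probe labeling so polarization falls and inhibition rises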
GSTO1 inh = inhibitors of recombinant GSTO1, primary screen, counter-screen for RBBP9 inhibitor project, biochemical, fluorescence polarization | Glutathione S-transferase omega-1 (Homo sapiens), P78417 | activity-based probe fluorescence polarization | inhibition, % at 5.96 µM | 300,000 compounds, 1.1% hits | AID 1974, 2009;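 active means inhibition above the campaign mean inhibition plus 3 SD, cut at about 35% in these data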;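 further: 0% = GSTO1-1 with DMSO and 100% = wells lacking GSTO1-1 enzyme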
Target sequence (P78417 whole entry, looked up): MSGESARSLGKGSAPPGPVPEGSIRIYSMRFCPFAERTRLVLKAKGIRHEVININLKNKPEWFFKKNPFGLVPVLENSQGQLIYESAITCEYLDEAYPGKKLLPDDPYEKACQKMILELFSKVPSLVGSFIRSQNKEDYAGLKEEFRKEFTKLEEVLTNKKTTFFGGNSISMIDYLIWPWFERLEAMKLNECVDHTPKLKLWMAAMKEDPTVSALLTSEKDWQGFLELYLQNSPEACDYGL
Fam108B counter = mouse Fam108B serine hydrolase inhibitors, primary screen, counter-screen for RBBP9 inhibitor project, biochemical, fluorescence polarization | inhibition, % at 9.51 µM | AID 1947, 2009 | 300,000 compounds, 0.33% hits | recombinant Fam108B, FP-Rh probe fluorescence polarization;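 active means inhibition above the screen mean inhibition plus 3 SD, computed separately per campaign, cut at about 18% in these data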;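 further: inhibitors lower polarization as less probe binds the enzyme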
Numbers without * were called inactive; . = no result given. Hits are enriched below; roughly 2.3% of the tested compounds scored in any of these assays.

SMILES	pPAFAH inh	PAD4 inh	PME-1 primary	GSTO1 inh	Fam108B counter
O=c1cccc(-c2ccccc2)[nH]1	5.6	-0.6	1.8	3.5	-1.6
O=C1CCC(c2ccccc2)=NN1Cc1c(F)cccc1Cl	4.9	0.9	18.1	2.9	2.1
O=C1S/C(=C\C=C\c2ccco2)C(=O)N1c1ccccc1	25.8*	-6.6	-6.1	2.5	-3.6
Cc1nc(NS(=O)(=O)c2ccccc2)sc1NC(=O)Nc1ccc(Cl)cc1	33.7*	-9.1	14.1	9.2	17.5
CC(OC(=O)c1ccc(Br)o1)C(=O)NCC1CCCCC1 (centres undefined)	4.4	-0.2	.	.	.
COc1ccc(C(=O)CSc2nnc(-c3cc(C)on3)o2)cc1	5.2	-5.4	-4.5	36.0*	-0.7
COc1ccc(C(=O)CSc2nnc(-c3ccc(C)cc3)o2)cc1	-2.2	2.2	1.3	13.2	-3.0
CC(N=Cc1cc([N+](=O)[O-])ccc1O)c1ccccc1 (centres undefined)	-3.9	-5.2	-6.8	5.3	0.8
Cc1cc(Cl)ccc1C(=O)C1CCCN(C(=O)c2ccc3ncccc3c2)C1 (centres undefined)	25.4*	-5.6	4.4	3.5	-1.9
COc1ccccc1C(=O)N/N=C(\C)c1ccc(NC(=O)Cc2ccccc2)cc1	-5.1	5.2	2.8	-0.9	-1.9
N#CCSc1ncnc2ccccc12	1.5	8.6	2.8	-3.2	1.8
CC(=O)Nc1cc(OC(C)=O)c2nonc2c1OC(C)=O	17.8	82.6*	63.3*	89.3*	76.3*
OCC#Cc1ncc(C(F)(F)F)cc1Cl	4.2	-1.9	-3.0	83.4*	-1.6
COc1ccccc1C1CC(=O)NC(C)=C1C(=O)OCC(C)C (centres undefined)	3.4	-1.9	5.8	-2.6	2.2
COc1ccc(CNC(=O)c2cc(S(=O)(=O)N3CCOCC3)cn2C)cc1	0.2	-0.1	1.3	1.5	-2.9
COc1ccccc1C1=NC(c2ccc(C)cc2)N=C1C (centres undefined)	24.6*	-1.1	-2.0	0.0	-0.2
CC(C)Cc1nnc(NC(=O)CCC(=O)N2CCCCC2)s1	4.4	0.6	-10.6	5.3	1.8
COc1ccccc1CN1CC(C(=O)N(C)Cc2[nH]c3ccccc3c2C)CCC1=O (centres undefined)	2.0	0.7	16.5	6.0	3.1
O=C(CSc1cccc2cccnc12)N/N=C/c1cccc(O)c1	5.1	-0.8	0.8	3.6	-3.7
COc1ccc(Cn2c(O)c(C=Nc3ccccc3C(=O)O)c3ccccc3c2=O)cc1	26.6*	-14.8	0.3	-7.4	12.0
O=C(COC(=O)c1cccc(Oc2ccccc2)c1)NCc1ccco1	33.9*	4.5	-10.8	0.6	-3.1
COc1ccc(NC(=O)CSc2nc3ccccc3c(=O)n2CCCC(=O)NCC2CCCO2)c(OC)c1 (centres undefined)	1.3	-1.3	-5.3	1.4	2.9
O=C(CCl)Nc1c(C(=O)Nc2ccc3c(c2)OCCO3)oc2ccccc12	14.4	-4.1	-0.9	36.3*	-0.6
Cn1nnnc1SCC(=O)Nc1cc(S(=O)(=O)N2CCCC2)ccc1Cl	2.4	-3.1	1.4	6.2	0.3
COC(=O)c1cc(C(=O)c2cccc(Cl)c2Cl)cn1C	24.8*	-2.1	-0.3	0.5	-1.8
SMILES	pPAFAH inh	PAD4 inh	PME-1 primary	GSTO1 inh	Fam108B counter
N#CC(c1ccc(=O)[nH]n1)c1ccc(Cl)cc1Cl (centres undefined)	34.0*	-2.9	-5.7	0.6	0.7
COc1ccc(CN(C)C(=O)c2cccc(Oc3ccccc3)c2)c(OC)c1OC	0.0	-4.1	22.5	-4.8	-2.3
COc1ccc(F)cc1S(=O)(=O)N1CC(C)CC(C)C1 (centres undefined)	-1.0	0.6	-0.3	-0.4	4.2
N#Cc1c(N2CCN(C(=O)c3ccccc3Cl)CC2)nc(-c2ccccc2)c2c1CCCC2	1.6	2.0	-5.6	1.1	-5.0
CCCCCCCC/C=C\CCCCCCCC(=O)NCCO	2.5	6.7	-1.0	4.8	-0.6
CCOC(=O)Cc1cc(=O)n2[nH]cc(-c3ccc(Cl)cc3)c2n1	32.4*	-11.2	9.1	8.7	4.5
COc1ccccc1/C=C/C=N/n1c(-c2cc(-c3ccccc3)n[nH]2)n[nH]c1=S	23.2	4.8	26.8*	-11.1	2.2
Oc1ccc(O)c(Cc2nc3ccccc3s2)c1	9.6	-7.3	-1.2	61.4*	0.9
CCOc1ccc(/C=C/c2nc(C#N)c(NCCCOC)o2)cc1	28.2*	2.2	2.5	3.0	-2.4
COc1cc(/C=C2\N=C3CCCCCN3C2=O)ccc1O	-1.4	-6.7	3.9	1.1	0.4
O=C(CN1CCN(c2ccc(O)cc2)CC1)Nc1cc(S(=O)(=O)N2CCCC2)ccc1Cl	10.2	-0.2	36.9*	20.0	3.0
Cc1ccc(NC2=CC(=O)C(=O)c3ccccc32)c(C)c1	2.9	-12.3	12.9	.	.
CCOc1ccc(S(=O)(=O)N(C)CC(=O)NCc2ccco2)cc1	4.7	1.4	2.6	-0.2	-0.5
O=C(COC(=O)c1cccc(S(=O)(=O)NCc2ccccc2)c1)NC1CC1	27.1*	-3.1	.	.	.
Cc1cc(C)cc(C(=O)OCC(=O)NC(=O)NC2CCCC2)c1	3.3	2.4	5.0	.	.
O=C(CSc1nc2ccccc2s1)CSc1nc2ccccc2s1	26.8*	-14.5	0.4	4.1	-0.8
Cc1ccccc1CSc1ncnc2ccccc12	31.7*	-5.0	-3.3	-6.5	-9.2
CCOc1ccc(N2CC(C(=O)Nc3nnc(Cc4ccccc4)s3)CC2=O)cc1 (centres undefined)	5.7	-5.5	-5.2	6.4	-1.0
Cc1ccc(NC(=O)CN2C(=O)NC(C)(C3CC3)C2=O)cc1S(=O)(=O)N1CCCCC1 (centres undefined)	-1.0	7.2	-2.5	.	.
CCOc1ccc(S(=O)(=O)N(C(=O)c2ccco2)c2cc3sc(=O)oc3c3ccccc23)cc1	10.6	11.7	7.6	37.2*	8.8
O=c1[nH]c(C2CCN(S(=O)(=O)c3ccc(F)cc3)CC2)nc2c1nnn2Cc1ccc2c(c1)OCCO2	-6.2	-9.3	32.2*	2.1	-8.1
N=c1oc2cc(O)ccc2cc1C(=O)Nc1ccccn1	6.6	-0.9	-4.5	7.4	-0.7
Cc1ccc(S(=O)(=O)Nc2cccc(Cl)c2)cc1NC(=O)C1CC1	33.7*	-3.4	.	.	.
COCCn1c(=NC(=O)c2cc3ccccc3oc2=O)sc2cc(S(N)(=O)=O)ccc21	2.4	-1.2	3.4	-11.0	-12.6

Screens: PubChem BioAssay, The Scripps Research Institute Molecular Screening Center
